What follows are sequences tested against KRI1 (assay: pooled miR-30 sensor sort-seq; sequence = guide strand). Conditions: shRNA.
Also: reference of the scale not given here.

| Sequence | sensor-assay potency score (higher = more potent) |
| --- | --- |
| TTTGTTGAGGATGTAATCCCGC | -0.152 |
| TACAGGGGCTTCCTCTTCCTGT | -0.817 |
| TTCTTCAACAAGGAGAGCGTTT | -0.767 |
| TAACCTTCCTCTCGTAGTCCTT | -0.514 |
| TTCCTCCACATAACTTTGCGAC | -0.99 |
| TTACTTTCCGCAGCTTCTCCAG | -1.11 |
| TTCTTTAGGGAGCACCACCGGT | -1.34 |
| ATGTCCTCGTAGTCCAGCCGGT | -1.51 |

What follows are sequences tested against KRT2 in the same assay as above. Conditions: shRNA.

| Sequence | sensor-assay potency score (higher = more potent) |
| --- | --- |
| TTTGATGAAATGGTGCTGCTTG | 0.566 |
| TACACTGCTTCTTCACATGTGC | 0.0185 |
| TAAACCTCCAACACCACCAGGG | 0.275 |
| TTGGTGTCAGTGACACTCTGAT | -0.228 |
| TTGGACTGCAACTCCACCTTTA | -0.149 |
| TTTTGATCTGCTCACGCTCTTG | -1.42 |
| TTTCAGAAACTCAATTTCCTGG | -0.272 |
| TTGCACATTCTTACACTGCTTC | 0.204 |
| TTCTGCAGTGAGCCCATCCAGA | -1.13 |
| TTCACATTCTGGATCTCTGGGT | 0.038 |
| TATCTTGATCTCTTTCAGGCTG | 0.155 |
| TTGATCTCCGGCTTCCACCAGA | -0.146 |

Each sequence was assayed against KRT33B in the same assay as above. Conditions: shRNA.

| Sequence | sensor-assay potency score (higher = more potent) |
| --- | --- |
| TCCGTCTGGTACTTGGTTCTGA | -0.6 |
| TTTTCCAGAGAGTATCGCAGGT | 0.0207 |
| ATACTGATTCCTGGTCTCGTTC | -1.38 |
| TTTTCACATGCATTGGTGGTGG | 0.0181 |
| ATTGTCGATCTGCACCACCAGC | -1.36 |
| TAGGACTGCAGCTGCTCCGAGC | -1.39 |
| TTGTCGATCTGCACCACCAGCC | -0.512 |
| TCGATCTGCACCACCAGCCTGG | -0.584 |
| TGGTTCTGAAGTCATCTGCAGC | -1.53 |
| TTGGTTCTGAAGTCATCTGCAG | 0.243 |
| TTTCCAGAGAGTATCGCAGGTT | 0.0223 |
| TTCTCAGACTTGCTGCACAGGA | -1.16 |
| TTGTCAGAGAGGCAGAACTGGC | -1.76 |
| TTCTGAAGTCATCTGCAGCCAG | -0.402 |

What follows are sequences tested against KRT75 in the same assay as above. Conditions: shRNA.

| Sequence | sensor-assay potency score (higher = more potent) |
| --- | --- |
| TTTCACATGTGTAACAGACGGG | 0.696 |
| TTGTGCTTTGACCTCGGCGATG | -1.35 |
| ATAGGCAGCATCTACGTCCTTT | -0.0293 |
| TTGACTCCAAACCTGTTGCTGG | -0.175 |
| TTAATTTCATCTTCGTACCTGA | 0.609 |
| TCAACCTGCACTCCTCGCCTTC | -1.25 |
